Values joined by “and” are separate entries in the source; they are usually repeats but may differ in a detail not shown here. Equal entries are not always repeated. About 2,000 (36%) of roughly 5,500 compounds were called active. About 18% were inconclusive and are not listed. Cut-off read from the data, not from the text of the source: active = normalized growth mostly below about 0.91 (no sharp cut-off); inconclusive = no clear call, values can overlap the other calls; inactive = mostly above about 0.92. Some of the results follow.
Experiment: chemical genetic growth profiling, strain panel (AID 1159580);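 note: tested at 20 µM; growth read once vehicle control cultures reached saturation at 30 °C; 1 = growth at the plate median or of vehicle wells; lower values mean less growth of the strain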
Details: S. cerevisiae deletion strains, growth OD
[1] = locus YAL013W, strain DEP1, hits give low values
[2] = locus YBR229C, strain ROT2, hits give low values
[3] = locus YDL101C, strain DUN1, hits give low values
[4] = locus YDL134C, strain PPH21, hits give low values
[5] = locus YDR150W, strain NUM1, hits give low values
[6] = locus YEL061C, strain CIN8, hits give low values
[7] = locus YHR030C, strain SLT2, hits give low values
[8] = locus YJR043C, strain POL32, hits give low values
[9] = locus YJR075W, strain HOC1, hits give low values
[10] = locus YKL190W, strain CNB1, hits give low values
[11] = locus YLR039C, strain RIC1, hits give low values
[12] = locus YLR262C, strain YPT6, hits give low values
[13] = locus YMR263W, strain SAP30, hits give low values
[14] = locus YMR307W, strain GAS1, hits give low values
[15] = locus YNL322C, strain KRE1, hits give low values
[16] = locus YPL055C, strain LGE1, hits give low values
[17] = locus YPL241C, strain CIN2, hits give low values

Measured: normalized growth

Cc1cc(OCOc2ccc(Cl)c(C)c2)ccc1Cl
inactive: [1] 0.984 | [2] 0.988 | locus YCL061C, strain MRC1, hits give low values 1.03 | [3] 1.05 | [4] 0.995 | [5] 0.997 | [6] 0.992 | locus YGR078C, strain PAC10, hits give low values 1.01 | locus YGR229C, strain SMI1, hits give low values 0.999 | [7] 0.814 | locus YHR087W, strain rtc3, hits give low values 0.955 | [8] 1.03 | [9] 1.02 | [10] 0.966 | [11] 1.11 | locus YLR058C, strain SHM2 (second series), hits give low values 0.989 | locus YLR085C, strain ARP6, hits give low values 0.973 | [12] 0.99 | locus YML094W, strain GIM5, hits give low values 0.982 | locus YMR219W, strain ESC1, hits give low values 0.991 | [13] 0.927 | [14] 0.834 | locus YNL153C, strain GIM3, hits give low values 1.01 | locus YNL298W, strain CLA4 (second series), hits give low values 1.04 | [15] 0.982 | locus YNR030W, strain Alg12, hits give low values 0.97 | locus YOL006C, strain TOP1, hits give low values 0.916 | [16] 0.975 | [17] 1 | locus YPR135W, strain CTF4, hits give low values 0.999

Cc1cc(O)cc(=O)o1
inactive: [1] 0.999 | locus YAL021C, strain ccr4, hits give low values 0.991 | locus YAL026C, strain drs2, hits give low values 0.998 | locus YAL030W, strain snc1, hits give low values 0.993 | locus YBL061C, strain skt5, hits give low values 1 | locus YBR009C, strain hhf1, hits give low values 0.997 | locus YBR021W, strain FUR4, hits give low values 0.985 | locus YBR023C, strain chs3, hits give low values 1.01 | locus YBR171W, strain sec66, hits give low values 0.988 | [2] 0.992 | locus YBR231C, strain swc5, hits give low values 1.02 | locus YBR279W, strain paf1, hits give low values 1 | locus YCL011C, strain gbp2, hits give low values 0.991 | locus YCL016C, strain dcc1, hits give low values 0.991 | locus YCL029C, strain bik1, hits give low values 0.974 | locus YCL069W, strain vba3, hits give low values 1.01 | locus YCR088W, strain abp1, hits give low values 0.991 | locus YDL005C, strain med2, hits give low values 1.01 | locus YDL035C, strain GPR1, hits give low values 1.02 | locus YDL040C, strain nat1, hits give low values 1 | locus YDL074C, strain BRE1, hits give low values 1.01 | [3] 0.988 | [4] 1.03 | locus YDL185W, strain tfp1, hits give low values 0.971 | locus YDL192W, strain arf1, hits give low values 0.994 | locus YDR001C, strain nth1, hits give low values 0.989 | locus YDR069C, strain doa4, hits give low values 1.03 | locus YDR101C, strain arx1, hits give low values 0.971 | locus YDR137W, strain rgp1, hits give low values 0.998 | [5] 1.01 | locus YDR159W, strain sac3, hits give low values 1.02 | locus YDR162C, strain NBP2, hits give low values 1.02 | locus YDR195W, strain ref2 0.979 | locus YDR297W, strain sur2, hits give low values 1.02 | locus YDR318W, strain mcm21, hits give low values 1.02 | locus YDR334W, strain swr1, hits give low values 0.989 | locus YDR335W, strain msn5, hits give low values 1 | locus YDR388W, hits give low values 0.992 | locus YDR392W, strain spt3, hits give low values 1.03 | locus YDR502C, strain sam2, hits give low values 1 | locus YEL003W, strain gim4, hits give low values 0.992 | locus YEL037C, strain rad23, hits give low values 0.994 | locus YEL061C, strain CIN8 (second series), hits give low values 0.992 | [6] 1 | locus YER015W, strain faa2, hits give low values 1.01 | locus YER016W, strain bim1, hits give low values 0.994 | locus YER110C, hits give low values 0.986 | locus YER111C, strain swi4, hits give low values 1.01 | locus YER155C, strain BEM2 (second series), hits give low values 1.04 | locus YER155C, strain BEM2, hits give low values 0.982 | locus YER167W, strain BCK2, hits give low values 0.99 | locus YFR010W, strain ubp6, hits give low values 0.982 | locus YGL078C, strain dbp3, hits give low values 0.981 | locus YGL086W, strain mad1, hits give low values 0.969 | locus YGL167C, strain pmr1, hits give low values 0.983 | locus YGL173C, strain kem1, hits give low values 1.02 | locus YGL227W, strain vid30, hits give low values 1.01 | locus YGL240W, strain doc1, hits give low values 1.03 | locus YGL248W, strain PDE1, hits give low values 0.997 | locus YGL253W, strain hxk2, hits give low values 0.997 | locus YGR135W, strain pre9, hits give low values 1.03 | locus YGR252W, strain gcn5, hits give low values 1.09 | locus YHR013C, strain ard1, hits give low values 0.998 | locus YHR027C, strain rpn1, hits give low values 0.989 | [7] 0.992 and 0.959 | locus YHR079C, strain IRE1 (second series), hits give low values 0.992 | locus YHR079C, strain IRE1, hits give low values 0.969 | locus YHR094C, strain hxt1, hits give low values 0.986 | locus YHR129C, strain ARP1, hits give low values 1 | locus YHR142W, strain chs7, hits give low values 0.987 | locus YHR200W, strain rpn10, hits give low values 0.993 | locus YIL066C, strain RNR3, hits give low values 0.988 | locus YIL073C, strain SPO22, hits give low values 0.993 | locus YIL125W, strain kgd1, hits give low values 0.984 | locus YIR030C, strain dcg1, hits give low values 0.99 | locus YJL092W, strain hpr5, hits give low values 0.987 | locus YJL095W, strain BCK1 (second series), hits give low values 1 | locus YJL095W, strain BCK1, hits give low values 1.01 and 0.959 | locus YJL115W, strain asf1, hits give low values 0.969 | locus YJL129C, strain trk1, hits give low values 1 | locus YJL134W, strain LCB3, hits give low values 0.994 | locus YJL154C, strain vps35, hits give low values 0.989 | locus YJL164C, strain tpk1, hits give low values 0.996 | locus YJL166W, strain qcr8, hits give low values 1.03 | locus YJL168C, strain set2, hits give low values 0.992 | locus YJL187C, strain SWE1 (second series), hits give low values 0.992 | locus YJL187C, strain SWE1, hits give low values 1.01 | [8] 1.01 | locus YJR066W, strain TOR1, hits give low values 0.921 | [9] 0.998 | locus YKL009W, strain mrt4, hits give low values 0.961 | locus YKL068W, hits give low values 0.989 | locus YKL085W, strain MDH1 (second series), hits give low values 0.984 | locus YKL085W, strain MDH1, hits give low values 0.984 | locus YKL160W, strain elf1, hits give low values 0.994 | [10] 1.01 | locus YKR001C, strain vps1, hits give low values 0.983 | locus YKR026C, strain gcn3, hits give low values 0.993 | locus YKR091W, strain srl3, hits give low values 0.983 | locus YLL001W, strain dnm1, hits give low values 0.995 | locus YLL026W, hits give low values 1.01 | locus YLL041C, strain sdh2, hits give low values 0.985 | locus YLR027C, strain aat2, hits give low values 1.01 | [11] 1.02 | locus YLR058C, strain SHM2, hits give low values 1 | locus YLR102C, strain apc9, hits give low values 0.991 | locus YLR113W, strain HOG1, hits give low values 0.951 | locus YLR221C, strain rsa3, hits give low values 1.03 | locus YLR258W, strain gsy2, hits give low values 1.02 | locus YLR262C, strain YPT6 (second series), hits give low values 0.995 | [12] 1.04 | locus YLR268W, strain sec22, hits give low values 0.965 | locus YLR320W, strain mms22, hits give low values 1.05 | locus YLR330W, strain CHS5, hits give low values 0.99 | locus YLR342W, strain FKS1 (second series), hits give low values 1 | locus YLR342W, strain FKS1, hits give low values 1.01 | locus YLR357W, strain rsc2, hits give low values 0.973 | locus YLR370C, strain arc18, hits give low values 1.01 | locus YLR371W, strain rom2, hits give low values 0.974 | locus YLR384C, strain iki3, hits give low values 1 | locus YLR418C, strain cdc73, hits give low values 1.01 | locus YML016C, strain PPZ1, hits give low values 0.985 | locus YML032C, strain rad52, hits give low values 1.02 | locus YML120C, strain ndi1, hits give low values 0.994 | locus YML124C, strain tub3, hits give low values 0.994 | locus YMR058W, strain fet3, hits give low values 0.987 | locus YMR078C, strain ctf18, hits give low values 0.991 | locus YMR125W, strain sto1, hits give low values 0.955 | locus YMR129W, hits give low values 0.996 | locus YMR205C, strain PFK2, hits give low values 1.01 | locus YMR223W, strain ubp8, hits give low values 0.999 | locus YMR231W, strain pep5, hits give low values 1.01 | [13] 1.01 | [14] 1.01 | locus YNL067W, strain RPL9B, hits give low values 1.01 | locus YNL071W, strain lat1, hits give low values 1 | locus YNL183C, strain NPR1, hits give low values 0.898 | locus YNL209W, strain ssb2, hits give low values 0.995 | locus YNL233W, strain BNI4, hits give low values 0.997 | locus YNL248C, strain rpa49, hits give low values 0.99 | locus YNL250W, strain rad50, hits give low values 0.991 | locus YNL271C, strain bni1, hits give low values 0.976 | locus YNL298W, strain CLA4, hits give low values 0.988 | locus YNL307C, strain MCK1, hits give low values 0.977 | locus YNL322C, strain KRE1 (second series), hits give low values 0.99 | [15] 0.997 | locus YNR049C, strain mso1, hits give low values 0.984 | locus YNR052C, strain pop2, hits give low values 0.988 | locus YOL012C, strain htz1 0.84 | locus YOL147C, strain pex11, hits give low values 0.993 | locus YOR001W, strain rrp6, hits give low values 1.01 | locus YOR061W, strain CKA2, hits give low values 0.991 | locus YOR069W, strain VPS5, hits give low values 0.992 | locus YOR070C, strain gyp1, hits give low values 1.01 | locus YOR080W, strain dia2, hits give low values 0.997 | locus YOR083W, strain WHI5, hits give low values 0.999 | locus YOR106W, strain vam3, hits give low values 0.999 | locus YOR136W, strain idh2, hits give low values 0.971 | locus YOR144C, strain elg1, hits give low values 0.989 | locus YOR184W, strain ser1, hits give low values 0.992 | locus YOR231W, strain MKK1, hits give low values 0.965 | locus YOR265W, strain rbl2, hits give low values 1.01 | locus YOR270C, strain vph1, hits give low values 1.02 | locus YOR290C, strain snf2, hits give low values 0.974 | locus YOR316C, strain cot1, hits give low values 0.986 | locus YPL051W, strain arl3, hits give low values 0.999 | [16] 1.01 | locus YPL078C, strain atp4, hits give low values 0.994 | locus YPL106C, strain sse1, hits give low values 1.01 | locus YPL240C, strain hsp82, hits give low values 0.99 | [17] 1.01 | locus YPL256C, strain CLN2, hits give low values 0.948 | locus YPR119W, strain clb2, hits give low values 0.99 | locus YPR141C, strain kar3, hits give low values 0.984 | locus YPR163C, strain tif3, hits give low values 0.992 | locus YPR167C, strain met16, hits give low values 0.996 | strain wtn01, hits give low values 0.93

Source: PubChem BioAssay AID1159580 (chemical genetic matrix, 2015)
